Holding throughout (experiment): glycan array binding signal (z-score within array); higher = stronger binding
What all share (details): glycan notation: IUPAC condensed, linker removed

In one assay the target is Gal3S6S(b1-4)GlcNAc6S. Put shortly: (§1)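 Glycan array data were curated from 3228 arrays in the Consortium for Functional Glycomics database and kept only where the protein sequence was available. Glycan names were converted to IUPAC-condensed notation, and columns mapping to the same glycan were averaged. The binding signal is a within-array Z-score, averaged across arrays of the same protein sequence at different concentrations or buffers and across linkers. Negative Z-scores can be read as non-binding.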

The next assay concerns the target Gal4S6S(b1-4)GlcNAc. Put shortly:
as §1

In the next assay the target is Gal6P(b1-4)GlcNAc. In short, it runs like this:
as §1

The target of assay [1] is GlcNAc(b1-2)Gal(b1-3)GalNAc. Put shortly:
as §1

Assay [2] deals with GlcNAc(b1-2)[GlcNAc(b1-4)]Man(a1-3)[GlcNAc(b1-2)Man(a1-6)]Man(b1-4)GlcNAc(b1-4)GlcNAc. In short, it runs like this:
as §1

The target in assay [3] is GlcNAc(b1-3)Gal(b1-4)GlcNAc(b1-3)Gal(b1-4)GlcNAc(b1-3)Gal(b1-4)GlcNAc(b1-2)[GlcNAc(b1-3)Gal(b1-4)GlcNAc(b1-3)Gal(b1-4)GlcNAc(b1-3)Gal(b1-4)GlcNAc(b1-6)]Man(a1-6)[GlcNAc(b1-3)Gal(b1-4)GlcNAc(b1-3)Gal(b1-4)GlcNAc(b1-3)Gal(b1-4)GlcNAc(b1-2)Man(a1-3)]Man(b1-4)GlcNAc(b1-4)[Fuc(a1-6)]GlcNAc. In short, it runs like this:
as §1

The target of another assay is GlcNAc(b1-3)Man. In short, it runs like this:
as §1

Assay [4] addresses GlcNAc(b1-3)[GlcNAc(b1-6)]GalNAc. In short, it runs like this: as §1
Assay [5] has as its target Man(a1-3)[Man(a1-6)]Man(b1-4)GlcNAc(b1-4)GlcNAc. Put shortly: as §1
For assay [6], the target named is Neu5Ac(a2-3)Gal(b1-3)GalNAc(b1-4)Gal(b1-4)Glc. In short, it runs like this:
as §1

Assay [7] deals with Neu5Ac(a2-3)Gal(b1-3)GalNAc(b1-4)[Neu5Ac(a2-3)]Gal(b1-4)Glc. Put shortly: as §1
The target in assay [8] is Neu5Ac(a2-3)Gal(b1-3)GalNAc6S. In short, it runs like this: as §1
Assay [9] addresses Neu5Ac(a2-3)Gal(b1-3)GlcNAc(b1-2)[Neu5Ac(a2-3)Gal(b1-3)GlcNAc(b1-4)]Man(a1-6)[Neu5Ac(a2-3)Gal(b1-3)GlcNAc(b1-2)Man(a1-3)]Man(b1-4)GlcNAc(b1-4)GlcNAc. Put shortly: as §1
The target of assay [10] is Neu5Ac(a2-3)Gal(b1-4)GlcNAc(b1-2)Man. In short, it runs like this: as §1
Assay [11] deals with Neu5Ac(a2-3)Gal(b1-4)GlcNAc(b1-3)GalNAc. Put shortly:
as §1

In assay [12] the target is Neu5Ac(a2-3)Gal(b1-4)GlcNAc(b1-6)[Gal(b1-3)]GalNAc. In short, it runs like this: as §1
Assay [13] concerns the target Neu5Ac(a2-3)Gal(b1-4)[Fuc(a1-3)]GlcNAc. In short, it runs like this:
as §1

Assay [14] concerns the target Neu5Ac(a2-6)Gal(b1-4)GlcNAc(b1-2)Man(a1-3)Man(b1-4)GlcNAc(b1-4)GlcNAc. Put shortly:
as §1

The target of assay [15] is Neu5Ac(a2-6)Gal(b1-4)GlcNAc(b1-2)Man(a1-3)[GlcNAc(b1-4)][Neu5Ac(a2-6)Gal(b1-4)GlcNAc(b1-2)Man(a1-6)]Man(b1-4)GlcNAc(b1-4)GlcNAc. In short, it runs like this:
as §1

Assay [16] addresses Neu5Ac(a2-6)Gal(b1-4)GlcNAc(b1-2)Man(a1-3)[Man(a1-6)]Man(b1-4)GlcNAc(b1-4)GlcNAc. In short, it runs like this: as §1
Assay [17] addresses Neu5Ac(a2-6)Gal(b1-4)GlcNAc(b1-3)Gal(b1-4)GlcNAc. Put shortly:
as §1

In assay [18] the target is Neu5Ac9Ac(a2-3)Gal(b1-4)GlcNAc. In short, it runs like this: as §1
In assay [19] the target is Neu5Gc(a2-3)Gal(b1-3)GlcNAc. In short, it runs like this:
as §1

Assay [20] deals with Neu5Gc(a2-3)Gal(b1-4)[Fuc(a1-3)]GlcNAc. Put shortly:
as §1

This is one part of a sample in which the strongest signals are shown more often than they occur.

B1: Cp ZmpB (Clostridium perfringens), Q0TR08 (protein)
chain: MNKRKIAAIILATMITNLSATTIDVLAQELNTKNNSKVEVSHDDESHQARVSKFDLYNSDKLDAYNQEFQVSRSNIKSINNNGGKYNSSTIDKAIDGNLETHWETGKPNDANFTNEVVVTFNEITNIDRIVYSARRDSARGKGFAKEFEIYASLKDEGDDFNLVSSGEYTESTRDLVEIKFNPTDFKRLKFKFKKADQNWASAAEFMFYKEDKLNEKFNGLFTDSSMNKVSEEFNTLEKLNAFENELKDHPIYDLYKEGLNNARAILTETSENPTKATLGQITYNLNDDYNNQYRMPYKNIKAIKNNGRHYAAQNIEKAIDNDVNTYWETGTLNSSSFNNEVEVEFNDLVTLDRIVYGSRQSDLKGFAEEVYIYASRTSKGDTYKLVATGAHEATKGLVEAKFEPTEFKRVKFKFKKSKQNSATLNELMFYKPDEVYSSIPKLFTDGTMSELSEEFNSLEKINAFKEKAKNHPLYNDFNETIELAESLISNPRKEDVLELEMRGDSISEAKKRKVWNFQDWQITGLSARAGDKITVYVDVAEGDPTPTLLYKQSLTQHGGATSFQLKPGKNEITIPEINYESNGIPKDVIQGGDLFFTNYKSDSQKRAPKVRIEGASKYPVFILGKSDENEVMKELEAYVEKIKAEPKTTPNIFAVSSNKSLEFVQATYALDWYKKNNKTPKYTAEQWDQYIADAMGFWGFDNSKDVNSDFNFRIMPMVKNLSGGAFMNAGNGVIGIRPGNQDAILAANKGWGVAHELGHNFDTGGRTIVEVTNNMMPLFFESKYKTKTRITDQNIWENNTYPKVGLDDYSNNELYNKADSTHLAQLAPLWQLYLYDNTFYGKFERQFRERDFGNKNREDIYKSWVVAASDAMELDLTEFFARHGIRVDDKVKEDLAKYPKPDKKIYYLNDLAMNYKGDGFTENAKVSVSTSGSNGNIKLSFSVDDENKDNILGYEIRRDGKYVGFTSNDSFVDTKSNLDEDGVYVVTPYDRKLNTLNPIEVNALQPTLSVNPVITLALGEEFNEEEYIVAKDIKGNSLSESVKVKSSNVNTSKVGEYEVLYSLEDSKGNEYTKTSKVNVVSRKEYMSDLTPKQSSNGWGTVRKDKSISGGVIGLTRDGDFVDYNKGLGLHSNAEYVYDLEGKDYDYFESYVGVDKAMSSRPASSVIFKVLVDGEEKFNSGVMRSTTPQKYVKVDVKNAKELKLIVNDAGDGDSSDHASFGDAKLATLSSKPIIKGENLAYSMDEKVDLMKGITATDIEDGNITSKVQIKSSDFVEGKSGIFTVVYSVTDSDGLTSECSRTIAVTDKETQLSDLNWKSATIGSGSVRKDRAVSGNQIRLLNEDNSVETFAKGIGTHSYSEIVYNSEGYDIFDTWVGIDRHVADKKVSSVKFKVYVDGELKAETDVMRIDTPKKRLVVDVRNSKEIKLVVDVADNGNNWDHADWADAKFRNLAEYDASELNKAIEEAKKLDLNNYTEESSEALKNAISKGEEALLSKDKETINSALEELNKEMNSLVKVDLNAVINIPDKYLLKSIQNQLNKTGDITLGDMYSLTTLTLSGVEDLTGLENAKNLETLNMDYNEVKDLRPLSKLKKLNTLNAQEQFIAAGELKPSNGKVIGDSKVYNREGKNVAKTIRVVDKNGNTILEQDAKDEFTINTKDLSSGLYGVHVLFEDEGFSGVMFYLFNV
For the molecule B1, the “glycan array binding signal (z-score)” value with Gal3S6S(b1-4)GlcNAc6S is 1.17; with Gal4S6S(b1-4)GlcNAc it was 0.461; with Gal6P(b1-4)GlcNAc it was -0.373; in [1], 2.81; in assay [2], 1.11; in [3], -0.173. The “glycan array binding signal (z-score)” value with GlcNAc(b1-3)Man is 0.057; in assay [4], -0.207; in assay [5], -0.046; in assay [6], 0.164; in assay [7], 1.03; in assay [8], -0.457. For the same molecule, the “glycan array binding signal (z-score)” value in assay [9] is 0.01; in [10], 0.151; in assay [11], -0.142; in assay [12], 1.22; in assay [13], 0.096; in assay [14], -0.151. Further, the “glycan array binding signal (z-score)” value in assay [15] was -0.267; in assay [16], -0.365; in assay [17], 1.03; in [18], 1.71; in assay [19], -0.326; in [20], 2.05.
